# Source: paper PMC7862700, “An all-to-all approach to the identification of sequence-specific readers for epigenetic DNA modifications on cytosine”
# Tests used:
# Experiment in all cases: DAPPL (digital affinity profiling via proximity ligation, sequencing); 10 mM Tris-HCl pH 7.5, 50 mM NaCl, 1 mM DTT, 4% glycerol, room temperature, 30 min; GST-TFs on glutathione beads, 16-mer random dsDNA library, 0.1% formaldehyde crosslink after washing; high values mean tight binding
# Conditions in all cases: protein: recombinant; tags: N-terminal GST; dsDNA, one strand shown
# ELK1 = target: T1, ELK1 (Homo sapiens, UniProt P19419 1-428)
# T1 sequence: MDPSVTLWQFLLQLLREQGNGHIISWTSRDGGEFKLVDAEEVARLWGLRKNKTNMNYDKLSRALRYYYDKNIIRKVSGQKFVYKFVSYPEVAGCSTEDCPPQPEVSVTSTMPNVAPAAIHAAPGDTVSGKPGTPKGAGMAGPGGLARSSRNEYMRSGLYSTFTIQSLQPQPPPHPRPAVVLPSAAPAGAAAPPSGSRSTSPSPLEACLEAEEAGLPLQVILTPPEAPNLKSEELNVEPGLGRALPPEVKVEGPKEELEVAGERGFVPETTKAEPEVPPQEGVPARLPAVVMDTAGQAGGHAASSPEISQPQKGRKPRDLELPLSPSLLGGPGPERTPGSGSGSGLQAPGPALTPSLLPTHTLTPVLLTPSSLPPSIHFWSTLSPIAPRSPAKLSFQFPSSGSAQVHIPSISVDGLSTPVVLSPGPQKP
# Summary of the method: (§1)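 Binding signal is each hexamer's read frequency for a factor divided by its frequency in the tag-only sample. The factors were GST-fused human transcription factors from yeast, captured on glutathione beads, DNA-barcoded and pooled with that sample. Pools were incubated with 200 nmole of a random double-stranded 16-mer DNA library in Tris/NaCl/DTT/glycerol buffer at room temperature for 30 min, then washed, crosslinked with 0.1% formaldehyde, proximity-ligated with BsaI/T4 ligase (1 h, 37 °C), PCR-amplified and sequenced on an Illumina NextSeq500.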
# GABPA = target: T2, GABPA (Homo sapiens, UniProt Q06546 1-454)
# T2 sequence: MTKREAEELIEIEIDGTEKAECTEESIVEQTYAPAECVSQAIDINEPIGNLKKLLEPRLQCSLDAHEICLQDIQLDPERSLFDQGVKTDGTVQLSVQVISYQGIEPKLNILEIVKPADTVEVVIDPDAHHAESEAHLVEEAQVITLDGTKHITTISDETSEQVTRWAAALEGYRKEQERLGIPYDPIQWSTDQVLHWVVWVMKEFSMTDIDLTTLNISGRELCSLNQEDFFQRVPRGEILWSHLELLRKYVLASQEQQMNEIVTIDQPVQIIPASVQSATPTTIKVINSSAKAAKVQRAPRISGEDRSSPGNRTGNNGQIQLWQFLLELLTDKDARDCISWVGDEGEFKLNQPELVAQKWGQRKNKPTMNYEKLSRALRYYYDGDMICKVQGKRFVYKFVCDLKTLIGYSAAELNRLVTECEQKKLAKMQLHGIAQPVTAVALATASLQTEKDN
# Summary of the method: as §1
# ERG = target: T3, ERG (Homo sapiens, UniProt P11308 1-479)
# T3 sequence: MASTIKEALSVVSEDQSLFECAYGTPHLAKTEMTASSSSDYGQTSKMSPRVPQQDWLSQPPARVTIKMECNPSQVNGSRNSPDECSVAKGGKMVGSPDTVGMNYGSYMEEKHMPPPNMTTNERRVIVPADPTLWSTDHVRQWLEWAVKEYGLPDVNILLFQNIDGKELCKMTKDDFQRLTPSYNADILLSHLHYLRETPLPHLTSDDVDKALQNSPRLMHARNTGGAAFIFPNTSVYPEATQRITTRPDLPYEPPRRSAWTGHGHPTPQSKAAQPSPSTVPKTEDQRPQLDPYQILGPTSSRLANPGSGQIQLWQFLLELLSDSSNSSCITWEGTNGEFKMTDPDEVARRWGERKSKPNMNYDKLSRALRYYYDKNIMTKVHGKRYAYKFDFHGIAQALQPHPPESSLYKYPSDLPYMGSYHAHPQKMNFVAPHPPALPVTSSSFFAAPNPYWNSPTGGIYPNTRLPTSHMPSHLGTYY
# Summary of the method: as §1
# ELF1 = ELF1 (Homo sapiens, UniProt P32519 1-619)
# Summary of the method: as §1
# EHF = target: T4, EHF (Homo sapiens, UniProt Q9NZC4 1-300)
# T4 sequence: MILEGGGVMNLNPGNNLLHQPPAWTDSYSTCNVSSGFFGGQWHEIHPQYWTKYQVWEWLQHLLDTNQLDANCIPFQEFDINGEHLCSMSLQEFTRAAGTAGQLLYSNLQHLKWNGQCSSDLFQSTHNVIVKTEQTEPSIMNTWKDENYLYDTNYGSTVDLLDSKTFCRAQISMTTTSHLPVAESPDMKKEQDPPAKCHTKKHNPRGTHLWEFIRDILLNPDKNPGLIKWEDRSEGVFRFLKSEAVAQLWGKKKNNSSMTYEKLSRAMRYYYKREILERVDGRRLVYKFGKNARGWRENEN
# Summary of the method: as §1
# FEV = target: T5, FEV (Homo sapiens, UniProt Q99581 1-238)
# T5 sequence: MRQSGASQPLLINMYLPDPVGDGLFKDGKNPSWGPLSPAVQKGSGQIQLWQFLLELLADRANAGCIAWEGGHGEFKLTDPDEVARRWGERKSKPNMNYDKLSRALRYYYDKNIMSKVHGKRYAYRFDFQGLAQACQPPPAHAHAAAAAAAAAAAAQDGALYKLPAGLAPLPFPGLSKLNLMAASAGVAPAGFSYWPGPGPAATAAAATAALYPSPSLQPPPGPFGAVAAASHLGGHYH
# Summary of the method: as §1
# ETV5 = ETV5 (Homo sapiens, UniProt P41161 1-510)
# Summary of the method: as §1
# ELF4 = ELF4 (Homo sapiens, UniProt Q99607 1-663)
# Summary of the method: as §1
# ELK4 = target: T6, ELK4 (Homo sapiens, UniProt P28324-2 1-405)
# T6 sequence: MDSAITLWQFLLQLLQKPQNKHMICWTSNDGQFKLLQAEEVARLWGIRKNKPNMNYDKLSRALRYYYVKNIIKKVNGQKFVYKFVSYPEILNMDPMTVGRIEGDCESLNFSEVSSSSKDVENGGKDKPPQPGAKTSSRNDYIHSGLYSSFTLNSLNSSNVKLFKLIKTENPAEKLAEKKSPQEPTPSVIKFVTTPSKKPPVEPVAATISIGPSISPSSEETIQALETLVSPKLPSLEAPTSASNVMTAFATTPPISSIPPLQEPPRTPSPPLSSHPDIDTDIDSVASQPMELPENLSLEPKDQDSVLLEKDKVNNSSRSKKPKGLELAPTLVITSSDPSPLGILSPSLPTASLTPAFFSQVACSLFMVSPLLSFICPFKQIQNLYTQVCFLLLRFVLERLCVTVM
# Summary of the method: as §1
# ELF3 = target: T7, ELF3 (Homo sapiens, UniProt P78545 1-371)
# T7 sequence: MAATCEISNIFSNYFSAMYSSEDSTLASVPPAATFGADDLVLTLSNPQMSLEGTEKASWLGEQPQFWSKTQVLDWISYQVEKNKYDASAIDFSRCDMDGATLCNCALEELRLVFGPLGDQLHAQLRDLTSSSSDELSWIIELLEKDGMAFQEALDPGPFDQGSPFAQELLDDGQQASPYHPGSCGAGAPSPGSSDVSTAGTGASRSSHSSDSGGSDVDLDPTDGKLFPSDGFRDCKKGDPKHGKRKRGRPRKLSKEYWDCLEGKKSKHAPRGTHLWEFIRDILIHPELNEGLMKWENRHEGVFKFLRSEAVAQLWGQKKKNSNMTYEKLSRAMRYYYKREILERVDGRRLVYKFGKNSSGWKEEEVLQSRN
# Summary of the method: as §1
# ETV1 = ETV1 (Homo sapiens, UniProt P50549 1-477)
# Summary of the method: as §1
# ERF = target: T8, ERF (Homo sapiens, UniProt P50548 1-548)
# T8 sequence: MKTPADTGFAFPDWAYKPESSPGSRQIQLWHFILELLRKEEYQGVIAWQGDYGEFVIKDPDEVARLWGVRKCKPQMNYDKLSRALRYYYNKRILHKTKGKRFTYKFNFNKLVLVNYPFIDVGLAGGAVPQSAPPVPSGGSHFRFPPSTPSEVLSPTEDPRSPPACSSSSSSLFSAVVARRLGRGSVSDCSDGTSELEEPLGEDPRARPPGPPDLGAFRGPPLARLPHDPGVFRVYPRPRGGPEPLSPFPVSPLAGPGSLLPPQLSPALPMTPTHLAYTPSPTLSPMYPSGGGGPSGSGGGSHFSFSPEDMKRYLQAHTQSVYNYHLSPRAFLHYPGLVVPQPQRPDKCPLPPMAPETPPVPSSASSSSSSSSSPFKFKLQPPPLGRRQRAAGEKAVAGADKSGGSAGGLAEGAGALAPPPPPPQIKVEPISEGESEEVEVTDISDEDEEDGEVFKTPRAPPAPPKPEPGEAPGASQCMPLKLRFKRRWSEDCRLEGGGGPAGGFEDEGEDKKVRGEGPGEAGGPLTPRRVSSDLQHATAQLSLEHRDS
# Summary of the method: as §1
# ETV3L = target: T9, ETV3L (Homo sapiens, UniProt Q6ZN32 1-361)
# T9 sequence: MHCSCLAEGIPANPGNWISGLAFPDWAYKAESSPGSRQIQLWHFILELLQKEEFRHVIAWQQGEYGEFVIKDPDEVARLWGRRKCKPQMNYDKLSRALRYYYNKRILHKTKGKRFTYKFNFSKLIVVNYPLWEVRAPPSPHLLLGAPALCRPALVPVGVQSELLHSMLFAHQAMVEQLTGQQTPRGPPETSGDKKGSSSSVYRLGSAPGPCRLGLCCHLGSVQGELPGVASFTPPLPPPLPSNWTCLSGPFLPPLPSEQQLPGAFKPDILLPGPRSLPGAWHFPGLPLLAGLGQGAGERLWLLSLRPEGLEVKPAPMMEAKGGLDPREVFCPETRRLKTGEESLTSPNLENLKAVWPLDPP
# Summary of the method: as §1
# ETS2 = target: T10, ETS2 (Homo sapiens, UniProt P15036 1-469)
# T10 sequence: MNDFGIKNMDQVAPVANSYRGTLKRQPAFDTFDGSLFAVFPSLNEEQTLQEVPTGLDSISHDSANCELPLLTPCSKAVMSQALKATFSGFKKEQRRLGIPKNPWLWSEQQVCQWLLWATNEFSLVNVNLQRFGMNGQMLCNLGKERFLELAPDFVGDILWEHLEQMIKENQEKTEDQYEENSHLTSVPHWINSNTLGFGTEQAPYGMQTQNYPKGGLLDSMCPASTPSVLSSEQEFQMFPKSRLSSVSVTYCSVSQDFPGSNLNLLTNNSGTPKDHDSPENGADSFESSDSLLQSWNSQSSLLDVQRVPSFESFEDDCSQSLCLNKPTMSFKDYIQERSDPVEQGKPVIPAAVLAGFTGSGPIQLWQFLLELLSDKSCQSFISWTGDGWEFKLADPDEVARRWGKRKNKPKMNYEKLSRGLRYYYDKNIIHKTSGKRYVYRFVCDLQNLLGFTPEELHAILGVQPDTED
# Summary of the method: as §1
# ETV7 = target: T11, ETV7 (Homo sapiens, UniProt Q9Y603 1-341)
# T11 sequence: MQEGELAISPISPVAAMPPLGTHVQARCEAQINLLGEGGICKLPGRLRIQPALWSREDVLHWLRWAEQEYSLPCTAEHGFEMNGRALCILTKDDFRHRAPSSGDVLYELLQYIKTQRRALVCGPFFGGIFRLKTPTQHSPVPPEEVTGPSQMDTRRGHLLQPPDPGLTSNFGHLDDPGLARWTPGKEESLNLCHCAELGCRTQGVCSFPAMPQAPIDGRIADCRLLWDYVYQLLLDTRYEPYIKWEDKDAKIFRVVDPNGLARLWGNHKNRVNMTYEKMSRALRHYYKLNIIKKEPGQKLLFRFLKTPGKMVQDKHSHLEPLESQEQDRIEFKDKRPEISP
# Summary of the method: as §1
# ETV3 = target: T12, ETV3 (Homo sapiens, UniProt P41162-2 1-143)
# T12 sequence: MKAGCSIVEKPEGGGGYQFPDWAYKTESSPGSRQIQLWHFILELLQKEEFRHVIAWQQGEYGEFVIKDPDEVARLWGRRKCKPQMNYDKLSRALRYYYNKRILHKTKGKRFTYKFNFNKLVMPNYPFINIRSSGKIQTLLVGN
# Summary of the method: as §1
# ETV6 = ETV6 (Homo sapiens, UniProt P41212 1-452)
# Summary of the method: as §1
# ETV5, sequence (P41161 whole entry): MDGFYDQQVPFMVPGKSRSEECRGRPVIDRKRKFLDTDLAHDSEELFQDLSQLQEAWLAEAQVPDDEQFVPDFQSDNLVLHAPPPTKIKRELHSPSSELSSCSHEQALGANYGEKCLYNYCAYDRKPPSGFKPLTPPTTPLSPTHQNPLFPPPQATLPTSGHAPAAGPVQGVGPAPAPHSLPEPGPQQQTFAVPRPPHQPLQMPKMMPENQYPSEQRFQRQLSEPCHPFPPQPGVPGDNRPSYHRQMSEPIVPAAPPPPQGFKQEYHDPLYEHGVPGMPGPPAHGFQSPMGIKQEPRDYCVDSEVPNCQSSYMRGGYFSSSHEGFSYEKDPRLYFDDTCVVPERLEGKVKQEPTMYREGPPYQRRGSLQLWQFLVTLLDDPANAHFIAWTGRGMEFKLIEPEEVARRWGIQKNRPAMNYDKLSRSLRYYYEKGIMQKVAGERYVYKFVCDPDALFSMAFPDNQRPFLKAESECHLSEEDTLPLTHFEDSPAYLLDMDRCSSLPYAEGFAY
# ETV1, sequence (P50549 whole entry): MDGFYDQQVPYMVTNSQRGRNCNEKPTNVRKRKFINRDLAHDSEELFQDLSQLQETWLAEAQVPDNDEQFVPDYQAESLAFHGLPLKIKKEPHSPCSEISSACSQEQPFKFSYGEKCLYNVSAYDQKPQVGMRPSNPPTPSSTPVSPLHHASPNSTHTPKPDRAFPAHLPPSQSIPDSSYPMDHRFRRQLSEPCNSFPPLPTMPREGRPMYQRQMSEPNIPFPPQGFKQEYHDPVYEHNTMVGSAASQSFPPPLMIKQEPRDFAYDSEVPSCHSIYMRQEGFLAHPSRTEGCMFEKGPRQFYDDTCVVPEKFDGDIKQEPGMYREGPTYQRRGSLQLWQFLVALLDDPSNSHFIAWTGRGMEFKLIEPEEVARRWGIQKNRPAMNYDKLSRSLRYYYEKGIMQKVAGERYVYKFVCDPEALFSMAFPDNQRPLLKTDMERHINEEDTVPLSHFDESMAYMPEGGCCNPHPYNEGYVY
# ETV6, sequence (P41212 whole entry): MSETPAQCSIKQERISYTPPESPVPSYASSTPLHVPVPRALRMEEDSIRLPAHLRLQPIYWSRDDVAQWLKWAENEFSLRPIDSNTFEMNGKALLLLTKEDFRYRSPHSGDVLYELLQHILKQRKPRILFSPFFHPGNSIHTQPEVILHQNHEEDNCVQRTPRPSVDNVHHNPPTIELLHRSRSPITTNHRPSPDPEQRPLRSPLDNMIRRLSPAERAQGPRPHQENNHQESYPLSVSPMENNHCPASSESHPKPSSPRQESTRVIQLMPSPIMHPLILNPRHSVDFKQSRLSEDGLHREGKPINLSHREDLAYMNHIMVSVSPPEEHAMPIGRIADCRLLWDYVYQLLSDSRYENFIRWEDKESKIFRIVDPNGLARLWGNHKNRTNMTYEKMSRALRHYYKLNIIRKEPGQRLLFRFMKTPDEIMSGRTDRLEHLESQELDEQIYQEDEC
# ELF4, sequence (Q99607 whole entry): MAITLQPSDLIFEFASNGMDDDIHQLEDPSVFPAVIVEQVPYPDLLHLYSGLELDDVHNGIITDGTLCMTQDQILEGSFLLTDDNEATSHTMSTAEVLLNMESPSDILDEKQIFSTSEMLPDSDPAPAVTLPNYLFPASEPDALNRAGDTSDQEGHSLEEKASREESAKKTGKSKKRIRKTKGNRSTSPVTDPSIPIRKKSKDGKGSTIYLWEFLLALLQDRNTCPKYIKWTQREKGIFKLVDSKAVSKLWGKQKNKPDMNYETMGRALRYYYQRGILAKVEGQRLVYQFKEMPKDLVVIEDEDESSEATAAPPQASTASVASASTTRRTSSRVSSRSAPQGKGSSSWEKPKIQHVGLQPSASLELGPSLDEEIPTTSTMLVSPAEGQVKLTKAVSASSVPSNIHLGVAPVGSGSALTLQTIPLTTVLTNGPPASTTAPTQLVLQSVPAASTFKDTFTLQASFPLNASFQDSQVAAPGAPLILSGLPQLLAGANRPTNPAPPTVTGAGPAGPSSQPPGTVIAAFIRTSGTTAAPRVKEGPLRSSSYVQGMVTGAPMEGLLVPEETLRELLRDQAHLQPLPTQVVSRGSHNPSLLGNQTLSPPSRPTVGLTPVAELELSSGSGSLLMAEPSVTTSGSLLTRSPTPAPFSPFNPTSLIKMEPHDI
# ELF1, sequence (P32519 whole entry): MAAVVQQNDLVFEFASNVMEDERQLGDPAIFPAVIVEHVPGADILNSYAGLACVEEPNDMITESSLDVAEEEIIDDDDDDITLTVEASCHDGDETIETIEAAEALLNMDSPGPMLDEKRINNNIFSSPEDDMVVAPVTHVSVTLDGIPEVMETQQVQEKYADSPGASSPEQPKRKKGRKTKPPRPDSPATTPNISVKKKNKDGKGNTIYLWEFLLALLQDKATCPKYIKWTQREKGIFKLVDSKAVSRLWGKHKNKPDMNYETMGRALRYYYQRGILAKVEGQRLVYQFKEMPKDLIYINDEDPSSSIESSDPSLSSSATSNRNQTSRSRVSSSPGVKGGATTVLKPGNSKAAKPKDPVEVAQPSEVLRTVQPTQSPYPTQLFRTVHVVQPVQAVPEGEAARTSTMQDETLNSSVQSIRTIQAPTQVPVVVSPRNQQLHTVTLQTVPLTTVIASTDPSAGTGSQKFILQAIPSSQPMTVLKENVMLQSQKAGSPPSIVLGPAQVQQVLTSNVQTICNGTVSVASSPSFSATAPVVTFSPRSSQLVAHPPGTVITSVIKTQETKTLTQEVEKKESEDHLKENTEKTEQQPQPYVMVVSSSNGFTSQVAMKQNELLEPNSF
sequence,measurement,setting,value
TCACCG,binding signal,ELK1,"1.16 fold enrichment (6-mer frequency, TF over GST control)"
same,binding signal,GABPA,"1.2 fold enrichment (6-mer frequency, TF over GST control)"
same,binding signal,ERG,"1.14 fold enrichment (6-mer frequency, TF over GST control)"
same,binding signal,ELF1,"1.11 fold enrichment (6-mer frequency, TF over GST control)"
same,binding signal,EHF,"1.05 fold enrichment (6-mer frequency, TF over GST control)"
same,binding signal,FEV,"1.18 fold enrichment (6-mer frequency, TF over GST control)"
same,binding signal,ETV5,"1.13 fold enrichment (6-mer frequency, TF over GST control)"
same,binding signal,ELF4,"1.21 fold enrichment (6-mer frequency, TF over GST control)"
same,binding signal,ELK4,"1.04 fold enrichment (6-mer frequency, TF over GST control)"
same,binding signal,ELF3,"1.07 fold enrichment (6-mer frequency, TF over GST control)"
same,binding signal,ETV1,"1.15 fold enrichment (6-mer frequency, TF over GST control)"
same,binding signal,ERF,"1.05 fold enrichment (6-mer frequency, TF over GST control)"
same,binding signal,ETV3L,"1.09 fold enrichment (6-mer frequency, TF over GST control)"
same,binding signal,ETS2,"1.15 fold enrichment (6-mer frequency, TF over GST control)"
same,binding signal,ETV7,"1.02 fold enrichment (6-mer frequency, TF over GST control)"
same,binding signal,ETV3,"1.05 fold enrichment (6-mer frequency, TF over GST control)"
same,binding signal,ETV6,"1.03 fold enrichment (6-mer frequency, TF over GST control)"
